Consider 98 compounds from PubChem BioAssay AID1220 (Sanford-Burnham Center for Chemical Genomics, 2008).

Usually inhibition stands for the relative decrease from the control value, in per cent.

SMILES strings stand for the structures. The whole screen tested about 190,000 compounds, of which about 1,300 (0.68%) were called active. The sample holds actives, similar compounds and a random draw of the others, so the mix is not that of the screen. Rule as the data show it: active = inhibition above about 50%; inactive = the rest.

Sequence of Mannose-6-phosphate isomerase (Homo sapiens) (P34949 whole entry, looked up): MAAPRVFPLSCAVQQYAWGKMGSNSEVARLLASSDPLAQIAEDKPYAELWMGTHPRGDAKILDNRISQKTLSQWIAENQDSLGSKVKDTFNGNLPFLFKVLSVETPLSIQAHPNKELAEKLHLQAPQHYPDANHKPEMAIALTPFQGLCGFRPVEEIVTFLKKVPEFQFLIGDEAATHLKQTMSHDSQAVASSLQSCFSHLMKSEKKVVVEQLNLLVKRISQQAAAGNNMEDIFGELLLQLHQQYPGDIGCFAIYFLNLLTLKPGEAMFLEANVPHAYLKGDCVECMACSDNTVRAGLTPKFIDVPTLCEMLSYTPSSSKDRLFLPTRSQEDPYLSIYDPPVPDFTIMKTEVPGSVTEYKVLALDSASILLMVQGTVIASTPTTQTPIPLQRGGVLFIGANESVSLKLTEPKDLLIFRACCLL

The assay has as its target Mannose-6-phosphate isomerase (Homo sapiens) (UniProt P34949). Briefly: human PMI inhibitors, high substrate, primary screen, biochemical, fluorescence intensity, high mannose 6-phosphate (AID 1220). The settings on record: recombinant PMI enzyme, coupled fluorescence intensity; at 20 µM; stronger effect = higher value.
`Cc1noc(C)c1Cn1nc(C(=O)O)c2ccccc2c1=O`: the inhibition was 1.4% (inactive).

Turning to `COc1ccc(N=Cc2c(O)[nH]c3ccccc23)cc1`, the inhibition was 1.9% (inactive). As for `OCc1ccc(O)c2ncccc12`, the inhibition was 28.8% (inactive).

As to `Cc1cc(=O)n(C)c2ccccc12`, the inhibition was -8.5% (inactive).

Turning to `Cc1cc(N=Cc2cc(Br)ccc2O)no1`, the inhibition was -9.4% (inactive).

Take `O=C(Nc1ccc2nc(-c3ccccn3)c(-c3ccccn3)nc2c1)N1CCOCC1`: the inhibition is 62.6% (active). In the case of `CC(=O)c1cc2c(O)c(O)ccc2o1`, the inhibition was 71% (active). Under `CCc1oc(C(=O)O)cc1CN(CC)CC` stands 10.9% (inactive). Regarding `COc1ccccc1NC(=O)Cn1cnc2sc(C(=O)NCc3ccco3)c(C)c2c1=O`, the inhibition is -4.1% (inactive). Take `CCOC(=O)c1c(C)oc2c1C(=O)c1ccccc1C2=O`: the inhibition is -16.2% (inactive). As to `Oc1c(Cl)cccc1C=Nc1cc(C(F)(F)F)ccc1N1CCCC1`, the inhibition was 7.1% (inactive). Regarding `O=C(O)C1CCC(=O)N1Cc1ccc(F)cc1` (stereo not drawn), the inhibition is -3.6% (inactive). Regarding `Cc1cc(NC(=O)c2ccc(Cl)cc2)n(CCOC(=O)c2ccc(Cl)cc2)n1`, the inhibition was 10.6% (inactive). For the compound `Cc1ccc(C(=O)CC2(O)C(=O)N(C)c3ccccc32)s1` (stereo not drawn), the inhibition was 9.4% (inactive). Under `CCc1c(C)c(C#N)c2nc3ccccc3n2c1NCc1ccco1` stands -6.6% (inactive); under `O=Cc1ccc(O)c(O)c1`, -5% (inactive); under `Nc1cc2c(cc1C(=O)c1ccccc1F)OCCO2`, 13.3% (inactive).

For `Oc1ccc2ccccc2c1/C=N/c1nccs1`, the inhibition is 62% (active). Under `Cc1ccc(OC(=O)C(F)(F)F)c2c1NCCC2` stands 11.5% (inactive); under `CCc1n[nH]c(=S)n1/N=C/c1cc(Br)c(OC)cc1OC`, -2.2% (inactive). Under `COc1ccc(NC(=O)CN2CCN(CC(=O)Nc3ccc4c(c3)OCO4)CC2)cc1` stands 0.8% (inactive). Under `CCOc1ccc(CCNC(=O)COC(=O)c2cccnc2OCC)cc1OCC` stands 14.4% (inactive).

Consider `Cc1csc(NC(=O)c2ccc(OCC3CCCO3)cc2)n1` (stereo not drawn), for which the inhibition is 1.2% (inactive). The value for `CN(CCO)c1cc(N2CCN(C(=O)c3ccco3)CC2)c2nonc2c1[N+](=O)[O-]` was 12.4% (inactive); that for `COc1ccc(CN2CCN(Cc3ccc(C)cc3)C(CCO)C2)cc1OC` (stereo not drawn) was -5.7% (inactive); that for `CCOC(=O)CN1C(=O)S/C(=C/c2ccc(N3CCCCC3)o2)C1=O` was 24.1% (inactive). In the case of `Cc1ccc2sc(N(CCCN(C)C)C(=O)c3ccc(Br)s3)nc2c1C`, the inhibition was -10.3% (inactive). Take `N#CC1=C(N)Oc2c(O)cc3ccccc3c2C1c1ccsc1` (stereo not drawn): the inhibition is 30.3% (inactive). For `CCOc1ccccc1NC(=O)CCN(c1ccc(C)cc1)S(=O)(=O)c1ccccc1`, the inhibition is 5.3% (inactive). With `Oc1c(C(c2ccccn2)N2CCC(Cc3ccccc3)CC2)cc(Cl)c2cccnc12` (stereo not drawn), the inhibition was 58.9% (active). Regarding `O=C1C=CC(=O)C(C2=C3C(=O)N(CCc4ccccc4)CC(=O)N3CCC2)=C1`, the inhibition was 50.6% (active). The value for `CC1(C)Oc2ccc(C(=O)N3CCCC3)cc2N(CC(=O)NCc2ccccc2)C1=O` was -8.2% (inactive); that for `CCOc1ccc(N=C2Sc3nc4ccc(C)cc4cc3CN2CCOC)cc1` was 9.3% (inactive); that for `CSc1nc2ccccc2n1CC(=O)Nc1cc(C(F)(F)F)ccc1N1CCOCC1` was -1.6% (inactive). With `COc1ccc(Cn2nnc3c(=O)[nH]c(C4CCCN(C(=O)c5ccccc5)C4)nc32)cc1` (stereo not drawn), the inhibition was -5.4% (inactive). Under `COC(=O)c1ccc(/C=N/NC(=O)CNc2cccc(C)c2)cc1` stands 9.8% (inactive); under `O=C(c1ccc(Cl)nc1)N1CCc2ccccc2C1`, 5.7% (inactive); under `CC1CCC/C(=C\Nc2ccc(O)cc2)C1=O` (stereo not drawn), 57.1% (active). Under `COc1ccc(C2SCC(=O)N2c2c(C)n(C)n(-c3ccccc3)c2=O)cc1OC` (stereo not drawn) stands -1.7% (inactive); under `Cc1cc(C)c(S(=O)(=O)/N=C2\C=CC(=O)C(Cl)=C2)c(C)c1`, -6.5% (inactive). Under `Cc1ccc(C)n1-c1ccncc1` stands 3.1% (inactive); under `CC1=CC(=O)C(C(C)C)=C/C1=N\OC(=O)c1cccc2nc(C)oc12`, 9.2% (inactive); under `NC(=O)C1CCN(C(=O)c2cc3n(n2)C(C(F)(F)F)CC(c2ccco2)N3)CC1` (stereo not drawn), 0.3% (inactive). Consider `CCOc1ccc(OCCCCNC(C)(C)C)cc1`, for which the inhibition was 58.8% (active). Under `CCN(CC)c1ccc(/C=N/NS(=O)(=O)c2cccc([N+](=O)[O-])c2)cc1` stands -83.2% (inactive); under `CCOC(=O)Cn1c(=O)oc2cc(S(=O)(=O)Nc3c(C)cc(C)cc3C)ccc21`, 5.9% (inactive); under `O=C(NC1CCCCC1)C(c1ccco1)N(Cc1ccco1)C(=O)c1ccco1` (stereo not drawn), -4.5% (inactive). Under `Cc1cccc(N2CCN(C(=S)Nc3ccc4nc(N5CCN(C)CC5)cc(C)c4c3)CC2)c1C` stands 16.2% (inactive); under `COc1cccc(NC(=O)CNC(=O)c2ccc(C)cc2)c1`, 0.9% (inactive); under `CC(=O)Cc1cc(O)c2ccccc2c1OC(=O)c1ccccc1`, 68.6% (active). With `O=C1CCC(/C=C/c2ccccc2)=NN1Cc1ccc(F)cc1`, the inhibition is -0.5% (inactive). Under `CCN(CC)S(=O)(=O)c1cccc(C(=O)N/N=C/c2ccccc2OCC(=O)O)c1` stands 2.8% (inactive). With `Cc1ccc(C)n1-c1ccccc1N`, the inhibition is 57.3% (active). Consider `CCN(CC)c1ncnc2sc(C(=O)N3CCN(c4ccccc4)CC3)c(C)c12`, for which the inhibition was 6.5% (inactive).

Turning to `CCn1c(CNc2ccc(F)cc2)nnc1SCC(=O)Nc1ccccc1OC`, the inhibition is 4% (inactive).

Take `O=[N+]([O-])c1ccc(N2CCOCC2)cc1N1CCCCC1`: the inhibition was -3.2% (inactive). Under `Cc1cc(C)cc(NC(=S)Nc2cccc3cnccc23)c1` stands 59.3% (active). Under `CCN1CCN(C(C(=O)NC2CCCC2)c2cc3c(cc2[N+](=O)[O-])OCO3)CC1` (stereo not drawn) stands 46.2% (inactive); under `COC(=O)CN1C(=O)C2(C(C#N)=C(N)Oc3cc(C)oc(=O)c32)c2ccccc21` (stereo not drawn), 7.9% (inactive); under `CC(C)C1=CC(=NS(=O)(=O)c2cccc([N+](=O)[O-])c2)C=C(C(C)C)C1=O`, 59.4% (active).

Turning to `CCSc1nc(C(F)(F)F)cc(=O)n1-c1ccccc1`, the inhibition is -9.6% (inactive).

As for `O=C(N/N=C/C=C\c1ccccc1[N+](=O)[O-])c1ccccn1`, the inhibition is 13.1% (inactive). `O=C(/C=C/c1cccc(OCc2ccccc2)c1)c1cccnc1`: the inhibition is -18.2% (inactive). The value for `O=C(Oc1ccc(Cl)c2cccnc12)N1CCOCC1` was 8.2% (inactive); that for `N#C/C(=C/c1ccc(-c2ccccc2[N+](=O)[O-])o1)C(N)=O` was 51.9% (active); that for `O=C(c1ccccc1)c1c2c(cc3sc4ccccc4[n+]13)-c1cccc3cccc-2c13` was 51.7% (active). In the case of `Cc1ccsc1/C=C/c1ccc2cccc(O)c2n1`, the inhibition is -8.2% (inactive). The value for `Cc1cc(N2CCN(C)CC2)nc2ccc(NC(=S)NCCN3CCc4ccccc4C3)cc12` was -3.7% (inactive); that for `NC(=O)C1=C[C@H](c2ccccc2)C[C@H](OCc2ccc(CO)cc2)O1` was 59.2% (active); that for `N#Cc1c(Nc2ccccc2)sc(C(=O)c2ccc(F)cc2)c1N` was 1.5% (inactive). Turning to `COc1cccc(/C=N/N2CCOCC2)c1O`, the inhibition is 3.6% (inactive). On to `COc1ccc(N2CC(NC(=O)NCC(C)C)CC2=O)cc1` (stereo not drawn), for which the inhibition is 7.2% (inactive).

Turning to `COc1ccc2nc(SC)c(C#N)cc2c1`, the inhibition is 52.1% (active).

Turning to `COc1cc(C=C2C(=O)c3ccccc3C2=O)cc(OC)c1OC`, the inhibition was -22.9% (inactive). Under `COC(=O)COc1ccc(/C=C2/NC(=O)N(CC(=O)OC)C2=O)cc1` stands 1.1% (inactive); under `COc1ccc(CN2CCN(C(=O)CC(C)C)CC2)cc1OC`, -3.1% (inactive); under `CNc1nc2[nH]c(=O)c3c(c2s1)OC(N)=C(C#N)C3c1cccc(F)c1` (stereo not drawn), 54.7% (active). Under `COCCNC(=O)Cn1cc2c(n1)CCC(C)C2` (stereo not drawn) stands 4.1% (inactive); under `Cc1cc(Br)ccc1-n1[nH]c(C)c(C=Nc2cccc3nsnc23)c1=O`, 70.9% (active). Regarding `Cc1ccccc1C(=O)NC1CCN(Cc2nnnn2Cc2ccc(F)cc2)CC1`, the inhibition is 4.6% (inactive). Under `COc1cccc(N2CCN(c3ccc(S(=O)(=O)N4CCCC4)cc3)CC2)c1` stands 18.6% (inactive); under `Cc1ccc2[nH]c3c(c2c1)CCNC3=O`, -5.2% (inactive); under `Cc1ccsc1C(=O)OC1CCOC1=O` (stereo not drawn), -9.2% (inactive). Under `COCCNC(=O)C(C(=O)c1ccc(F)cc1)n1cc(C)ccc1=O` (stereo not drawn) stands 19.5% (inactive); under `Cc1ccccc1NC(=S)Nc1ccc2cn[nH]c2c1`, 61.3% (active); under `COc1ccc(N=Cc2c(O)ccc3ccccc23)cc1`, 68.5% (active). Under `CCCC(=O)NC1=C(C#N)C2(CCCCC2)Cc2ccccc21` stands -7.8% (inactive); under `Cc1cc(=S)cc(C)n1CCO`, -138% (inactive); under `O=C(O)c1cccc(NC2=C(Cl)C(=O)c3ccccc3C2=O)c1`, 39.9% (inactive). Regarding `CCN1CCCn2c1nc1c2c(=O)n(C)c(=O)n1C`, the inhibition is -4.6% (inactive).

With `O=C(O)C1C(c2ccccc2)C(C(=O)Oc2ccccc2)C1c1ccccc1` (stereo not drawn), the inhibition was -2.4% (inactive). Under `COc1cc(CN2CCC(C(=O)NC3CCCC3)CC2)ccc1O` stands 3.5% (inactive); under `CC1(C)Cc2ccccc2/C(=C/C(=O)N2CCCCCC2)N1`, -22.6% (inactive); under `COc1cc2c(C#N)c(N3CCN(c4ccccc4OC)CC3)nc(N)c2c(N)n1`, 54% (active). The value for `Cc1nnc(Sc2cc(NCCO)c([N+](=O)[O-])c3nonc23)s1` was 16.6% (inactive); that for `CCCCn1nnnc1SCC(=O)c1ccc(C)c(C)c1` was 7.7% (inactive). The value for `CCC(C)c1ccc(O)c(N)c1` (stereo not drawn) was 31.5% (inactive); that for `O=C(Nc1ccccc1)C1=C[C@H](c2ccc(Br)cc2)C[C@H](OCc2ccc(CO)cc2)O1` was 13.9% (inactive).
